Assay results from PubChem BioAssay.
Activity calls are given as the source filed them.

Tests used:
[1] = test system: Plasmodium falciparum Sir2 (PF13_0152, Sir2A); experiment: Plasmodium falciparum Sir2A binding compounds – biochemical, small-molecule microarray, 635 nm fluorescence, primary screen (AID 1098); details: fluorescence 635 nm, higher = more signal;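 further: score merges spot fluorescence intensity with its signal-to-noise ratio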
[2] = probe aDKK1 binding to arrayed compounds – biochemical, biotinylated probe, 635/667 nm fluorescence, primary screen (AID 1099); details: small-molecule microarray, higher = more signal;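 further: score merges 667nm spot fluorescence with signal to noise across triplicate slides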
[3] = probe aCHRDL2 binding to arrayed compounds – biochemical, biotinylated probe, 635/667 nm fluorescence, primary screen (AID 1100); details: small-molecule microarray, higher = more signal
[4] = change in splice reporter luminescence, either direction, cell-based, HEK293, spliceosome inhibition project, primary screen (AID 1101); details: HEK293 splicing luciferase reporter, 24 h, higher = more signal, called active from +8 up or from −8 down;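 further: HEK293 cells carrying a splicing-competent luciferase reporter gene; test concentration not given here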
[5] = molecular target: Fibroblast growth factor 10 (Homo sapiens) (UniProt O15520); experiment: compounds binding fibroblast growth factor 10 – biochemical, small-molecule microarray, 635 nm fluorescence, primary screen (AID 1102); details: FGF10 binding, fluorescence 635 nm, higher = more signal
[6] = test system: glycogen synthase kinase-3 (GSK3A per assay name; protocol says GSK3B); experiment: compounds binding glycogen synthase kinase-3 – biochemical, small-molecule microarray, 635 nm fluorescence, GSK3A, primary screen (AID 1103); details: fluorescence 635 nm, higher = more signal; further: the record names both GSK3A and GSK3B
[7] = molecular target: Epidermal growth factor receptor (Homo sapiens) (UniProt P00533); experiment: compounds binding epidermal growth factor receptor – biochemical, small-molecule microarray, 635 nm fluorescence, primary screen (AID 1104); details: EGFR binding, higher = more signal;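 further: score merges 667 nm emission intensity with spot signal to noise over triplicate slides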
[8] = molecular target: Follistatin-related protein 3 (Homo sapiens) (UniProt O95633); experiment: compounds binding follistatin-related protein 3 – biochemical, small-molecule microarray, 635 nm fluorescence, primary screen (AID 1105); details: FSTL3 binding, higher = more signal;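 further: score merges emission near 667 nm and signal to noise per printed spot across three slides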
[9] = molecular target: Dickkopf-related protein 1 (Homo sapiens) (UniProt O94907); experiment: small molecules binding DKK1 protein – biochemical, small-molecule microarray, 635 nm fluorescence scan, primary screen (AID 1106); details: higher = more signal;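 further: score merges emission near 667 nm with signal to noise over three replicate slides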
[10] = test system: Inhibin beta A chain (activin A); experiment: small molecules binding activin A – biochemical, small-molecule microarray, 635 nm fluorescence scan, primary screen (AID 1107); details: INHBA, higher = more signal;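 further: mouse activin A protein probed at 4.33 µg/mL on printed slides; score merges bound-protein fluorescence near 667 nm with spot signal-to-noise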
[11] = test system: Human papillomavirus type 1a protein E7 (residues 44-93); experiment: small molecules binding HPV E7 44-93 – biochemical, small-molecule microarray, residues 44-93, 635 nm fluorescence, primary screen (AID 1108); details: fluorescence 635 nm, higher = more signal;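 further: E7 fragment applied at 1 µg/mL in TBST for 1 h at 4 C; score combines spot fluorescence with its signal to noise ratio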
[12] = hepatitis C replication reporter changes, two-sided – Huh7 cells, luciferase reporter, HCV replication inhibitor project, primary screen (AID 1109); details: Huh7 HCV replicon luciferase reporter, 48 h; higher = more signal;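 further: huh7 hepatoma cells harbouring a luciferase neomycin HCV replicon reporter; luciferase luminescence as measure of HCV replicon replication; test concentration not given here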
[13] = molecular target: Left-right determination factor 2 (Homo sapiens) (UniProt O00292); experiment: small molecules binding LEFTY2 protein – biochemical, small-molecule microarray, 635 nm fluorescence scan, primary screen (AID 1110); details: higher = more signal
[14] = molecular target: Calmodulin-1 (Homo sapiens) (UniProt P0DP23); experiment: small molecules binding calmodulin-1 with EGTA – biochemical, small-molecule microarray, Cy5-labelled CALM1, profiling panel (AID 1111); details: Cy5-CALM1 binding fluorescence, higher = more signal;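 further: labelled calmodulin applied in Tris saline Tween buffer holding calcium plus EGTA and DTT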
[15] = molecular target: Calmodulin-1 (Homo sapiens) (UniProt P0DP23); experiment: small molecules binding Ca-loaded calmodulin-1 – biochemical, small-molecule microarray, Cy5-labelled CALM1, plus calcium, artefact control for SMM control-protein annotation, profiling panel (AID 1112); details: Cy5-CALM1 binding fluorescence, higher = more signal;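 further: score merges spot fluorescence with signal to noise from triplicate slides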
[16] = probe aWnt5a binding to arrayed compounds – biochemical, biotinylated probe, 635/667 nm fluorescence, primary screen (AID 1113); details: small-molecule microarray, higher = more signal;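 further: score merges 667 nm fluorescence intensity with signal-to-noise per printed feature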
[17] = probe aShh binding to arrayed compounds – biochemical, biotinylated probe, 635/667 nm fluorescence, primary screen (AID 1114); details: small-molecule microarray, higher = more signal;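 further: probe is biotin-labelled aShh protein from a stem cell growth factor screen; measures binding of labelled protein to compounds printed on the slide; score merges feature fluorescence at 667 nm with signal-to-noise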
[18] = probe aNog binding to arrayed compounds – biochemical, biotinylated probe, 635/667 nm fluorescence, primary screen (AID 1115); details: small-molecule microarray, higher = more signal;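 further: probe is biotinylated aNog protein used at 0.15 µg/mL for 1 h at 4 C; z-score combines 667 nm fluorescence of each spot with its signal to noise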
[19] = molecular target: Torsin-1A-interacting protein 1 (Homo sapiens) (UniProt Q5JTV8); experiment: compound microarray binding of lysate hLAP1 – cell lysate, small-molecule microarray, COS7 lysate, 635/667 nm fluorescence, primary screen (AID 1116); details: 635 nm fluorescence, higher = more signal
[20] = molecular target: Alpha-bungarotoxin (Bungarus multicinctus) (UniProt P60615); experiment: compounds binding labelled alpha-BTX control protein – biochemical, small-molecule microarray, Alexa647 label, 635/667 nm fluorescence, artefact control for SMM control protein annotation, profiling panel (AID 1117); details: alpha-BTX-A647 binding fluorescence, higher = more signal
Sequence of Alpha-bungarotoxin (Bungarus multicinctus) (P60615 whole entry, looked up): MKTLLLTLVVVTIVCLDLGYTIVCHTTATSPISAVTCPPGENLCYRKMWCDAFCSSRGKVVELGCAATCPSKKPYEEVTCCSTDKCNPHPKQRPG

Sequence of Follistatin-related protein 3 (Homo sapiens) (O95633 whole entry, looked up): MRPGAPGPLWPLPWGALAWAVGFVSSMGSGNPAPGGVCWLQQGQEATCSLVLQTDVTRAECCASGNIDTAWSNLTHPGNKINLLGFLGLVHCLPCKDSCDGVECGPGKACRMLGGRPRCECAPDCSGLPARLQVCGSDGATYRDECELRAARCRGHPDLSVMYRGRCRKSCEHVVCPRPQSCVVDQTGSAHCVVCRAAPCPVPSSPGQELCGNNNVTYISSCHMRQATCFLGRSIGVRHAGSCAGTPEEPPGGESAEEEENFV
Sequence of Left-right determination factor 2 (Homo sapiens) (O00292 whole entry, looked up): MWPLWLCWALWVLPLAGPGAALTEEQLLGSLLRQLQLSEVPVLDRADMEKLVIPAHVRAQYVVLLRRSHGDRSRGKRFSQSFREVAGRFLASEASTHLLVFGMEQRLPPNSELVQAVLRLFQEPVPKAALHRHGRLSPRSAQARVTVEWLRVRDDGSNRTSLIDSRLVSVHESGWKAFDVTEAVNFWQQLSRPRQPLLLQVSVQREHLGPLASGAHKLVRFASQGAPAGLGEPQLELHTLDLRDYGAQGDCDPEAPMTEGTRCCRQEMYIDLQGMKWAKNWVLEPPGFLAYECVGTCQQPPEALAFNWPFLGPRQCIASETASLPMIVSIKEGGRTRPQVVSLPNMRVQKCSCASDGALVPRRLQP
Sequence of Torsin-1A-interacting protein 1 (Homo sapiens) (Q5JTV8 whole entry, looked up): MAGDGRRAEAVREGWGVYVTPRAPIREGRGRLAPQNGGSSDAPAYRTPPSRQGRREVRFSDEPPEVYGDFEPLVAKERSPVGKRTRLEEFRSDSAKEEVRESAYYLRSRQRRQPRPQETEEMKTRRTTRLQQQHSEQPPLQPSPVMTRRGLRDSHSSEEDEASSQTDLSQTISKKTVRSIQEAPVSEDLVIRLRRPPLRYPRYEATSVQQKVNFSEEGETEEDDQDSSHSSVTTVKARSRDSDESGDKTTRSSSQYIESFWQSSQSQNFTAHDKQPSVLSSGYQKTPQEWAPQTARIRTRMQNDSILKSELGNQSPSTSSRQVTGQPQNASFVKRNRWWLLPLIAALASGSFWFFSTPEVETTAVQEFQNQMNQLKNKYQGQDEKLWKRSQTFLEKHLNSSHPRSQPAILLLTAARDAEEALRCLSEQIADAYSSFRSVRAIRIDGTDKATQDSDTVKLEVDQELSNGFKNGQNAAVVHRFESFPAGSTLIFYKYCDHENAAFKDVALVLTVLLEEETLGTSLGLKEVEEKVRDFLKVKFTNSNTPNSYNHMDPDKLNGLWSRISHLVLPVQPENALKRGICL
Sequence of Fibroblast growth factor 10 (Homo sapiens) (O15520 whole entry, looked up): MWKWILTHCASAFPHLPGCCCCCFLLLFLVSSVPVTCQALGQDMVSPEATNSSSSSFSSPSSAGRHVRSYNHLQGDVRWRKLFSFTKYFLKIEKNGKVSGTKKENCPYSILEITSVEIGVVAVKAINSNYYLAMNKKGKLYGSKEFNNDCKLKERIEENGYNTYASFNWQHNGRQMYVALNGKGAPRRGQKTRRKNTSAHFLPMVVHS
Sequence of Epidermal growth factor receptor (Homo sapiens) (P00533 whole entry, looked up): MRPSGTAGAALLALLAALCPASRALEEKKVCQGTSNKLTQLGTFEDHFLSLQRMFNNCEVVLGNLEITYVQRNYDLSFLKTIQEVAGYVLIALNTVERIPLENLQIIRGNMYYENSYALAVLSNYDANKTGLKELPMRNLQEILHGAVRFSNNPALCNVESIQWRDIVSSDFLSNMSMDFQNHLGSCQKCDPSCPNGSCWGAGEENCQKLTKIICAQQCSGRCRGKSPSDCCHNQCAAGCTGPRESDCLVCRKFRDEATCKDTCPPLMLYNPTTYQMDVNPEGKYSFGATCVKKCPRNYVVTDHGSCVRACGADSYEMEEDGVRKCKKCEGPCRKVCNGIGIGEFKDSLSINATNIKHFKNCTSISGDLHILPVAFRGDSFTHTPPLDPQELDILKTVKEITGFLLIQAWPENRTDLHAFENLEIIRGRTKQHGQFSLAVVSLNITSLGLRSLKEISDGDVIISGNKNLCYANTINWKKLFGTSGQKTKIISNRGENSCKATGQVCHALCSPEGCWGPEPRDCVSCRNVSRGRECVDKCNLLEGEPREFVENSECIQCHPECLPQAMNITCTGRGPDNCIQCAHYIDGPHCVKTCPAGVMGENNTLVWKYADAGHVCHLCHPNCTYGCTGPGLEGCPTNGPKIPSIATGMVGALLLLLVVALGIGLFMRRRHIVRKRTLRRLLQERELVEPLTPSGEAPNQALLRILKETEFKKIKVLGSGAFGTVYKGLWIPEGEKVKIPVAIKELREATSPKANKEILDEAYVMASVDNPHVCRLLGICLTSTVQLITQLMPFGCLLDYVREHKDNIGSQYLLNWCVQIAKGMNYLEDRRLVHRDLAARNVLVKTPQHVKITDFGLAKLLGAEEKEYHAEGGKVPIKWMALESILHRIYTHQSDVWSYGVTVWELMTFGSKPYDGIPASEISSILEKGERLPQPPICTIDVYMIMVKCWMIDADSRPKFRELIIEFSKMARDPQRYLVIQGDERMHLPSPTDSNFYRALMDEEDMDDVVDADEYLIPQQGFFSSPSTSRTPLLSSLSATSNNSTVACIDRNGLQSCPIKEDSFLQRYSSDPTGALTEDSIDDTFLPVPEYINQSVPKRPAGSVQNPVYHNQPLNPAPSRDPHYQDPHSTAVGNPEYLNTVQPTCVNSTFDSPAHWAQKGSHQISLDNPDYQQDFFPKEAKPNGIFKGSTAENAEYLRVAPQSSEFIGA
Sequence of Dickkopf-related protein 1 (Homo sapiens) (O94907 whole entry, looked up): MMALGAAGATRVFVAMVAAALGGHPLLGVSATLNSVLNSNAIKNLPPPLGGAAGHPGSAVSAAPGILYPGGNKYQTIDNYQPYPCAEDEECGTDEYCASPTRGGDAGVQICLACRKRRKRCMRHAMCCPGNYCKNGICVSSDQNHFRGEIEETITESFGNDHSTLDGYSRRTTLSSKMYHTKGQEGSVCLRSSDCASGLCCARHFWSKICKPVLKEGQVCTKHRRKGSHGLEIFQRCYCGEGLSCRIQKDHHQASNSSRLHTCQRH

Row | SMILES | composite z-score [1] | composite z-score [2] | composite z-score [3] | z-score [4] | composite z-score [5] | composite z-score [6] | composite z-score [7] | composite z-score [8] | composite z-score [9] | composite z-score [10] | composite z-score [11] | z-score [12] | composite z-score [13] | composite z-score [14] | composite z-score [15] | composite z-score [16] | composite z-score [17] | composite z-score [18] | composite z-score [19] | composite z-score [20]
1 | CC(C)CN1C(=O)[C@@]2(Cc3ccccc31)c1ccccc1C(=O)N(Cc1ccccc1)[C@H]2c1ccc(CO)cc1 | -0.743 | 0.236 | 0.514 | -0.489 (inactive) | -0.701 | -0.776 | -0.636 | 0.554 | -0.952 | -0.298 | -0.587 | 0.15 | -0.757 | -0.361 | -0.195 | -0.096 | -0.206 | -0.175 | -0.845 | -0.0612
2 | COCCOC(=O)N1C(=O)[C@@]2(c3cc(C#CCNC(N)=O)ccc31)[C@H](C(=O)N1CCCCCCC1)[C@H]1C(=O)O[C@H](c3ccccc3)[C@H](c3ccccc3)N1[C@@H]2c1ccc(OCCO)cc1 | 0.918 | 0.774 | 0.989 | 0.524 (inactive) | 0.544 | 0.211 | 0.588 | 0.762 | 0.0313 | 0.999 | 0.748 | -0.431 | 0.277 | 1.13 | 0.801 | 0.0075 | -0.138 | -0.118 | 0.263 | 1.09
3 | COc1ccc([Si](C)(C)[C@H]2[C@H](CC(=O)N3CCC[C@H]3CO)O[C@@]3(C(=O)N(Cc4ccc(N5C(=O)c6cccc7cccc5c67)cc4)c4ccccc43)[C@@H]2C)cc1 | 1.4 | 0.184 | 0.0075 | -1.17 (inactive) | 0.651 | 1.2 | 0.6 | 1.35 | 0.736 | 0.4 | 1.14 | -1.96 | 0.758 | 0.325 | -0.544 | -0.0944 | 0.151 | 0.473 | 0.585 | 2.05
4 | COC(=O)C(CC#Cc1ccc2c(c1)[C@]1(C(=O)N2)[C@H](C(=O)N2CCc3cc(OC)c(OC)cc3C2)[C@H]2C(=O)O[C@H](c3ccccc3)[C@H](c3ccccc3)N2[C@@H]1c1ccc(OCCO)cc1)C(=O)OC | 1.08 | 0.0138 | 0.415 | -0.291 (inactive) | 1.39 | 1.3 | 0.732 | 0.94 | 0.544 | 0.614 | 1.41 | -1.21 | 0.633 | 1.07 | 0.16 | -0.0236 | -0.159 | -0.198 | 0.254 | 1.08
5 | CC(C)[Si](C#C[Si](C(C)C)(C(C)C)C(C)C)(O[C@H](C)c1cn(Cc2cccc(Cl)c2)nn1)C(C)C | 0.259 | -0.493 | -0.578 | -0.589 (inactive) | 0.539 | 1.14 | 0.863 | 0.433 | 0.459 | -0.33 | 0.953 | -0.266 | 0.499 | 1.01 | 0.506 | -0.253 | -0.243 | -0.175 | 0.0392 | 1.03
6 | CCOC(=O)C[C@H]1[C@H](OC(=O)Cc2ccc3c(c2)OCO3)[C@@H](NC(=O)c2ccccc2)c2cc(OCCCO)ccc2N1C(=O)c1ccccc1 | -0.0111 | -0.0126 | -0.0843 | -0.299 (inactive) | 0.603 | 0.505 | 0.437 | 0.371 | 0.276 | 0.524 | 0.487 | -0.183 | 0.24 | 0.334 | -0.469 | -0.128 | -0.221 | -0.18 | 0.223 | 0.652
7 | COCCCNC(=O)[C@@H]1c2ccccc2C(=O)N(c2ccc(C)cn2)[C@H]1c1ccc(CO)cc1 | 1.21 | -0.281 | 1.01 | -0.517 (inactive) | -1.87 | -1.19 | -2.24 | -1.84 | -1.42 | -1.84 | -0.745 | 0.176 | -1.83 | -0.878 | -0.827 | -0.363 | -0.19 | -0.244 | -2.83 | -0.958
8 | CCCCC(O)C1C=CC2C(=O)N(Cc3ccccc3)C(=O)C2N1n1cnnc1 (stereo not given) | 0.769 | -0.0884 | 0.213 | -0.75 (inactive) | 0.303 | 0.144 | 0.188 | 0.412 | 0.178 | 1.05 | 1.13 | -1.09 | 0.23 | 0.0285 | -0.163 | -0.0087 | 0.13 | -0.0351 | 0.208 | 0.274
9 | CC1CC/C=C\[C@H]2OC34C=CCN(c5ccc(Cl)cc5)C(=O)[C@H]3N(C(CO)C(C)C)C(=O)[C@]4(C)C2C(=O)O1 (stereo not given in full) | 1.86 | -0.0977 | 0.281 | 0.323 (inactive) | -0.0355 | -0.364 | -0.799 | -0.786 | -0.717 | 0.813 | -0.806 | -0.392 | -1.22 | -0.505 | 0.0376 | -0.152 | -0.154 | -0.679 | 0.184 | -0.59
10 | O=c1c2ccc(Br)cc2nc(-c2ccccc2)n1Cc1cccc(O)c1 | 0.524 | 0.864 | 0.715 | -0.376 (inactive) | 0.528 | 0.476 | 0.145 | 0.547 | 0.0301 | 0.41 | -0.128 | -0.153 | 0.194 | 2.32 | 0.756 | 0.0438 | -0.305 | -0.218 | 2.51 | 1.8
11 | Cc1ccc(S[C@]2(C(=O)O)CC(=O)N(Cc3ccccc3C(F)(F)F)[C@@H]2c2ccc(CO)cc2)cc1 | -0.809 | -0.0885 | 1.08 | 0.0922 (inactive) | -0.628 | -0.926 | -1.01 | -0.894 | -1.03 | 1 | 0.973 | 0.0788 | -0.587 | -0.317 | 0.228 | -0.176 | -0.138 | -0.321 | 0.914 | -0.115
